Among all 31,000 sequences or so, about 1,400 (4.5%) were called active. This is one part of a sample in which actives are shown more often than they occur. A number with no mark means an inactive call.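 How the source made its calls: active means median seed-adjusted z-score above 1 or below -1; inactive means the rest.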
Assay: Novel Modifiers of Survival Motor Neuron (SMN) Protein: Gene Identification via Genome-wide siRNA Screen;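 further: luminescence tracks full-length SMN protein made from the SMN2 reporter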
Conditions: HEK293T SMN2-luciferase reporter, siRNA knockdown, 72 h; actives lie on both sides
In short: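 Steps: spot 1 pmol siRNA, add Lipofectamine RNAiMax in serum-free DMEM, seed HEK293T SMN2–luciferase reporter cells; incubate 72 h at 37 °C; add ONE-Glo; normalize luminescence to control siRNA, log10, MAD. Candidates: |MAD| > 1.0.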

Sequence | median seed-adjusted z-score
CAAACGUAUUAGUUCAGCATT against KIF20B | 0
GAUCUACCGAAUACAAGAATT against GPR171 | -0.449
CCUUCAAUGUGGGCUACCATT against DEGS2 | -0.305
GGGAAUAGCUUAUCUUGUUTT against RFC4 | -0.386
AAAAGAACGAGGAAGUUAUTT against CACNG2 | 0.00759
GGAUCCCUAUGUUCGGAAATT against AP2B1 | -0.214
GGAGGUCUCCUACAUCAAATT against ZAN | 0.736
GCUAAGUACAAAUCAUUCATT against FCN1 | 0.346
CCAUUGCAAUCAACACCAATT against ALOX5 | -0.201
CCAUGUAUCUGAGUGAUCATT against ERC2 | 0.172
CCCUGGUAGUUCCACACCATT against CRHBP | -0.0443
GACUGUAUCCAAACGAAUUTT against SLITRK2 | -0.246
GAAUUGGACUGGAUGCUAATT against DGKK | 0
GGGCGGUCAUGGUUUUGAATT against CHST13 | -0.447
CAUUUUCAGUCUUUAGAAATT against RNF34 | -0.0857
CCACAUAGGUCAGAAACGATT against CLDN17 | 0
CAGUGGAUAUCUUGACCUATT against LDHA | 0.401
CCAUGUCAGUCCUAGGAAATT against ATRIP | 0.353
GCGCUUCUGGUGUACGACATT against RAB17 | 0.473
GCAGACUCUCGACAUCCGATT against MAFK | 1.73 (active)
CGUGAUCAAUAGGAAAAUUTT against CCL8 | 0.436
CCCUGUACGUGUACAUCAUTT against MPG | -0.0888

Sequence | median seed-adjusted z-score
GCUCUGAAUUCAGUGUUUATT against HTR3E | -0.717
GGUGCUACAUCCUAGAGAATT against SULF2 | -0.109
GCGAGGCUGUUAACCCUUATT against PRKCQ | 0.692
GGAACUUCCUGAGAACAUUTT against MAP3K8 | -0.533
CAUCCAUUUGUCUUGCAAATT against GTF2F2 | -1.14 (active)
GAACGAGUCCUUUACUACATT against GFM1 | -0.0641
AAAUUCCCGUCAUUGAAAATT against SNRPA1 | -2.71 (active)
CGCCUACACUCCUACGUGUTT against ZDHHC24 | -0.695
GGAAGAGGAGUAGACCUUATT against RAB5A | 0.244
GGCAUUAUCUGGAUCACUUTT against PATE1 | 1.21 (active)
CAUUCGCUCUCAUACUGGATT against CTCF | -0.0821
CCCUAUGAGUGUCAACAAUTT against ZNF799 | -1.02 (active)
CCACCGAUGAGAUUACCUUTT against STS | -0.392
CAUGGUCCAUUAUUCGUGATT against ATP6V1A | -0.0106
GGUCCGCUACUACCACCAATT against FUT4 | -0.24
GGGUCAUCUAUAUCCGCAATT against GPR132 | 0
UAAUGACCCUAUCUAUAAATT against UGT2B17 | -0.0203
GUGCAUCUCUUGACAAUUUTT against LIPI | 0.65
CAGCUUACAAUACAUCAAATT against ZNF7 | 0
GGAGCUUCCCUAUAGUGAATT against HDAC3 | 0.579
GCUCCUUGCUACCAUAGUATT against CCBP2 | -0.0896
UGCUGGUGUUUAAACCCAUTT against C5AR1 | 0.366

Sequence | median seed-adjusted z-score
CAGUCUUCACUGACAACUATT against VIP | 1.52 (active)
GGACUUUGGUGUGAAUGAATT against ANXA1 | -0.114
GAAGGAAGAUGGUAAGGGATT against IL6ST | -0.518
CCAUCGCUUUCAGCAGACATT against DLX6 | 0.0275
GGAGGACAUCGACCAGAUATT against APBA1 | 0.305
CCCUAAAUGUAUCUCGGAATT against GRIN3A | 0.241
CAGUCCCAAUUUCCACUUUTT against PCDHB2 | 0
AGUACGAUCUUGACUUCAATT against ENO3 | -0.142
GUGCUUUGGUGGUACUAUUTT against ELOVL2 | -0.456
GAUGGGUUCUUGAACAUAUTT against EXOG | 0.746
AGCUUAUGCAUUUGGCAAATT against APBA3 | -0.119
AUUCAUCUCAUAAACAAAATT against BATF2 | 0.714
CCACAGAGAUAAGCAGUCATT against IL15RA | -0.0113
GACCUGAUGUGGAAGCAGATT against QDPR | -0.734
CUCUCUCUCGGAAUCUGAATT against POLR2L | -1.19 (active)
CAACCAUCCCAUGUCUGUUTT against NMNAT2 | -1.58 (active)
GCCUGUGAAGUGAACCUGATT against TMPRSS6 | 1.29 (active)
GAUCCAAUGUAAACGUGGATT against GRLF1 | 0.0307
CGAACCAUUUCAUCACGUATT against MARS2 | -0.00523
GCAGCUCACUUAAGGCCUATT against VPS18 | 0.181
GAUUGACCUGCGUUACGAATT against ADCK2 | 0.0823
GGACUUGGUUUUUCGUACATT against MED14 | -3.22 (active)

Sequence | median seed-adjusted z-score
GGGCAAAGCGAAACGCAAATT against ZNF536 | -0.295
CAAUAUGAAGGUCGAAUUATT against TPR | -1.03 (active)
GGAUAAUGAGUCGGAAGUATT against CNTN4 | -0.407
GCAUCAUCCAGAGACUGCATT against CCL19 | 0.0364
GGCAAAAACUGUGAAUUAUTT against F10 | -0.0033
CGGCCGAAGUAGUAAAAGATT against ADA | -0.242
CAGUCAACCUGAUUUGAGATT against SOX7 | -0.387
GCAUAGAAGGCUUCACGAATT against PLCH1 | -0.00634
CCCUCUUCCUUAUCCUGCATT against PITPNM1 | -0.203
GCAAGAUCCCAAAUCAGCATT against ADAT1 | 0.404
CCACGAUGUGGGAUAAUAATT against GALNAC4S-6ST | 0.218
GGACUGAGCUUCUCAAUGUTT against FOLR1 | -1.31 (active)
GCAUCGACCUGAUUCACAATT against AP3B2 | -2.45 (active)
AGGUCAACACGGAGCUCAATT against CHRM1 | 1.1 (active)
AAAAGACCGUCAACCCUUATT against A2BP1 | 1.17 (active)
CGGUAUCUAUGACACUGCATT against SLC25A5 | -0.0501
GGUUCUCUUGCAUUACUUUTT against GLP2R | 0.492
AAGGCUACUUAACAAAGGATT against S100A10 | 0.366
GGGCAACAGUUGAACACCATT against PDK4 | -0.693
GGCUAGUACUGACAGAUGATT against CREB3 | 0.0509
CGCUAUGAUCUGUACCACATT against TMEM147 | 0.233
GUCUACCCAUGGACCCAGATT against HBG1 | -0.716

Sequence | median seed-adjusted z-score
CGGGCAUUGCCACCAAAGATT against DUX5 | -0.295
GCCUUUUACGCAAACAUGUTT against P2RY8 | -0.136
GAGUUAUGCAAGACAGUAUTT against MYSM1 | -0.116
GAUAUUGCACAAAUCUAUATT against UBE2D1 | 0.508
GGAGCAGACGGUGACCAAATT against CIB3 | 0.234
GGAAAAGGAACGGAAUAAATT against MLN | -0.422
GAGUCGCUUUAGCUCCGAATT against XPNPEP2 | -0.158
GGGAUACAUUUAAGCGCAATT against SYTL2 | 0.211
GACCCACAAAUAUACCAUUTT against SMAP1 | -0.201
UCACUGAAAUGAAACUGGUTT against ACBD4 | -0.363
GGUUCUGACAGACAAUGGATT against DPT | 0.073
GCAAAUGAGUGUGACCUAATT against RAB38 | -0.165
GGAGAAUGCCGAAGAGGAATT against POLR2F | -3.52 (active)
GGUGUCACCCUGUGAAUUUTT against MAP1S | 0.0941
CUACGGCUUUGGAGAUAUATT against RECQL | -0.905
GGAUGAUGAGUACUCUGAATT against COL7A1 | 1.08 (active)
ACUUAGUCAUCAUCAAGUATT against GK | -0.474
GGAACCUACCUGACUAAGATT against ARL9 | 0.98
CGCUUGGAGAGGCUACAAATT against FXR2 | -0.133
GCUUCACUCAGAUUCCGAUTT against DYNC1I2 | -0.167
